We go through 13 compounds from PubChem BioAssay (Tox21).

Several values for one entry are separate records, joined by “and”; a condition that tells them apart may be missing. Equal values may be shown once. Records with an inconclusive call do not appear. Activity calls are given as the source filed them. Calls follow the shape of the dose curve; as a rule, active = well fitted curve in the direction sought with a large enough effect in the repeat runs; inconclusive = weak or mixed curves; inactive = no such curve, though single readings can be large; an effect the other way counts as inactive or inconclusive.

For assay [1], the target named is Cytochrome P450 2C9 (Homo sapiens) (UniProt P11712). Description: Cytochrome P450 Family 2 Subfamily C Member 9 (CYP2C9) small molecule antagonists: luciferase reporter qHTS assay (AID 1671198). The following applies: P450-Glo CYP2C9 enzyme assay, luciferin luminescence; series mostly up to 115 µM. Put shortly:
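CYP2C9 activity was measured with a P450-Glo proluciferin substrate. Enzyme–substrate mix was held with compound for 10 min at room temperature, then NADPH regeneration solution was added for 1 h at 37C. Luciferin product was read as luminescence.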
A general note: A reporter such as luciferase makes a cellular process visible.

Assay [2] deals with Cytochrome P450 1A2 (Homo sapiens) (UniProt P05177). Description: Cytochrome P450 Family 1 Subfamily A Member 2 (CYP1A2) small molecule antagonists: luciferase reporter qHTS assay (AID 1671199). The settings on record: P450-Glo CYP1A2 enzyme, luciferin luminescence, 1 h; series mostly up to 115 µM. Put shortly: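 Room-temperature CYP1A2 reaction with proluciferin substrate: compounds added from DMSO, 10 min preincubation, NADPH regeneration for 1 h. Luciferin detection reagent then added; luminescence recorded as RLU.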

Assay [3] deals with Voltage-gated inwardly rectifying potassium channel KCNH2 (Homo sapiens) (UniProt Q12809). Description: Human Ether-a-go-go-Related Gene (hERG) channel small molecule antagonists: fluorescence cell-based qHTS assay (AID 1671200). The following applies: hERG-U2OS cells, FluxOR thallium flux fluorescence; series mostly up to 76.8 µM. In outline:
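U2OS cells expressing the channel were plated at 1000 cells/well, incubated overnight at 37 C, then loaded with FluxOR II thallium-sensitive dye for 1 h at room temperature in the dark, with a further 10 min at room temperature before stimulation.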
On the technique in general: hERG is a cardiac potassium channel; its block is linked to QT prolongation.

Assay [4] has as its target Cytochrome P450 3A4 (Homo sapiens) (UniProt P08684). Description: Cytochrome P450 Family 3 Subfamily A Member 4 (CYP3A4) small molecule antagonists: luciferase reporter qHTS assay (AID 1671201). The settings on record: P450-Glo CYP3A4 enzyme, luciferin luminescence, 1 h; series mostly up to 115 µM. In outline: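 P450-Glo CYP3A4 system with proluciferin substrate; compounds preincubated 10 min RT with enzyme-substrate mix, then NADPH regeneration added for 1 h RT. Detection reagent 20 min, luminescence read as relative luminescence units.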
Also: nearly all actives have a fitted effect of over 50% in size.
Potency is read from the fitted curve at half-maximal effect.

Sequence of Cytochrome P450 1A2 (Homo sapiens) (P05177 whole entry, looked up): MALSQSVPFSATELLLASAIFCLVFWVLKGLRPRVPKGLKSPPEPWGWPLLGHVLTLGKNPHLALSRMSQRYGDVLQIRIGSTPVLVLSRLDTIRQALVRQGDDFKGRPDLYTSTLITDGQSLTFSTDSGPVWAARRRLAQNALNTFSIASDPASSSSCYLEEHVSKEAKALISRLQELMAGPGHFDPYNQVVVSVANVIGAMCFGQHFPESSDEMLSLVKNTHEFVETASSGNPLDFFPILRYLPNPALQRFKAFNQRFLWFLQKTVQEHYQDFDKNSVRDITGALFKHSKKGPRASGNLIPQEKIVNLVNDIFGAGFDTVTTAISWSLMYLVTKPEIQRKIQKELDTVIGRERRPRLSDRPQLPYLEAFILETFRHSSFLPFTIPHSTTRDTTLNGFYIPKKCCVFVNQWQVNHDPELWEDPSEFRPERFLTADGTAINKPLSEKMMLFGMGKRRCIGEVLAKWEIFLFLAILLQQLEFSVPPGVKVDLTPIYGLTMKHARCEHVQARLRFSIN
Sequence of Cytochrome P450 3A4 (Homo sapiens) (P08684 whole entry, looked up): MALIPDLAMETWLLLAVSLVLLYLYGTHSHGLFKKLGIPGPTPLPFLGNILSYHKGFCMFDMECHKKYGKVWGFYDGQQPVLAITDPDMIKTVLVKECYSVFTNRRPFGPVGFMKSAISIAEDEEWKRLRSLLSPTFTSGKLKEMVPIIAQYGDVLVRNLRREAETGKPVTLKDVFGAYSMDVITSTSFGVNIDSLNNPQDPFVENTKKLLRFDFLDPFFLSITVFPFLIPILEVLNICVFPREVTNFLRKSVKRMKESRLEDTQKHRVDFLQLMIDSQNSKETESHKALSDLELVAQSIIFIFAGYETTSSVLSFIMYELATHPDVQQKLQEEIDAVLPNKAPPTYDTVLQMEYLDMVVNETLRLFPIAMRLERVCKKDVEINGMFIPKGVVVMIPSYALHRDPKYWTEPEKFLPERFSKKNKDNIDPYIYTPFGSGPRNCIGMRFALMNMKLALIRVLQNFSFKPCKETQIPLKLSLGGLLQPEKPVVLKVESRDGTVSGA
Sequence of Cytochrome P450 2C9 (Homo sapiens) (P11712 whole entry, looked up): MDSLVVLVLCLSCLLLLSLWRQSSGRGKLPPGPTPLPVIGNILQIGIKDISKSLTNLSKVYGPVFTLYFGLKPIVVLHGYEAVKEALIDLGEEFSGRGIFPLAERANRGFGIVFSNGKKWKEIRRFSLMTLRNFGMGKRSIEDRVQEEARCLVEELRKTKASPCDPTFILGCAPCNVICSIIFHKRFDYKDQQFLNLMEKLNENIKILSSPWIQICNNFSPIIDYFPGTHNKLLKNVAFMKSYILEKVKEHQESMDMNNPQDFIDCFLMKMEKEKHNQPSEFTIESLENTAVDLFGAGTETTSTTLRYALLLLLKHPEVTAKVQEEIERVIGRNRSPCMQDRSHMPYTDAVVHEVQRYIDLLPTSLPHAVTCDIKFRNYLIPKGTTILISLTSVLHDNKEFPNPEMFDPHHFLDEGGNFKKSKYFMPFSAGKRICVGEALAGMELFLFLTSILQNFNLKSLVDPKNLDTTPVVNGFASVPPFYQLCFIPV
Sequence of Voltage-gated inwardly rectifying potassium channel KCNH2 (Homo sapiens) (Q12809 whole entry, looked up): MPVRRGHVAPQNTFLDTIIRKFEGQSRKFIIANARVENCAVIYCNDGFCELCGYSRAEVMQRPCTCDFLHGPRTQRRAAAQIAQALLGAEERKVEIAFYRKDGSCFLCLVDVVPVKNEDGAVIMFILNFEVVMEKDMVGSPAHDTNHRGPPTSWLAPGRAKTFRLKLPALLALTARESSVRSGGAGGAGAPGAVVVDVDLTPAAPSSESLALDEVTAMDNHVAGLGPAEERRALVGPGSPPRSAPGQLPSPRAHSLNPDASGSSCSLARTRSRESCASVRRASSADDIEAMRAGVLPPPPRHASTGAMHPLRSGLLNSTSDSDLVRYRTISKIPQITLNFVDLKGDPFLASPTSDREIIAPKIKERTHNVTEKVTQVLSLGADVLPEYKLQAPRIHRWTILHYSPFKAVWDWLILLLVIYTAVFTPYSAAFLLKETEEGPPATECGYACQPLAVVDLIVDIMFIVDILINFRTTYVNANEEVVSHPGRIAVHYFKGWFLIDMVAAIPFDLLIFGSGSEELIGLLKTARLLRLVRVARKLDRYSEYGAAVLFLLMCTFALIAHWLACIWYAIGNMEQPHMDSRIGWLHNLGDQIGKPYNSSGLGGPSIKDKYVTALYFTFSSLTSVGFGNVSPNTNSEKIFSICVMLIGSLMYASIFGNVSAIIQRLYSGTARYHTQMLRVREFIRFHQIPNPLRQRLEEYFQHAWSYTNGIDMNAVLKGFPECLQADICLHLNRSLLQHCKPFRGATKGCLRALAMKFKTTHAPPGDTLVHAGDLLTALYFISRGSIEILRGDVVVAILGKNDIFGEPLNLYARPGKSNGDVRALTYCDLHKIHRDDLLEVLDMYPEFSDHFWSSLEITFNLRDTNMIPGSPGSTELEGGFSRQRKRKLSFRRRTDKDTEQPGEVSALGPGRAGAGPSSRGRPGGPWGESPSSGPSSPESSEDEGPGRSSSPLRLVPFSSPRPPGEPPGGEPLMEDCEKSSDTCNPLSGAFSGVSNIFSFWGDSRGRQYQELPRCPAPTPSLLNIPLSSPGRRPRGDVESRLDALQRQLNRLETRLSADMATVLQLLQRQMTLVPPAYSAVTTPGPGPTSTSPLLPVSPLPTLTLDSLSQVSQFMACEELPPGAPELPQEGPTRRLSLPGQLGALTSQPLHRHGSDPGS

In the case of `Brc1ccccn1`, the Potency result in assay [1], in assay [2], in assay [3] and in assay [4] was “inactive” in each case.

As to `O=CC1CC1`, the Potency entry in assay [1], in assay [2], in assay [3] and in assay [4] was “inactive” each time.

With `CCCCCCCCCCCCCc1ccccc1`, the Potency entry in assay [1], in assay [2] and in assay [4] was “inactive” each time.

`Cc1cccc(C)n1`: the Potency entry in assay [1] and in assay [4] was “inactive” in each case. For the same compound, the Potency in assay [2] is 39.9 µM (active).

Take `CC(C)(C)c1n[nH]c(=O)n(N)c1=O`: the Potency result in assay [1], in assay [2], in assay [3] and in assay [4] was “inactive” each time.

As for `CC=O`, the Potency entry in assay [1] and in assay [4] was “inactive” in each case. Also, the Potency is 37.2 µM (active) in assay [2] and 4.57 µM (active) in assay [3].

`CCN(CC)CCNc1ccc(CO)c2sc3ccccc3c(=O)c12`: the Potency entry in assay [1] and in assay [4] was “inactive” each time. Further, the Potency in assay [2] is 0.512 µM (active); in assay [3], 10.7 µM (active).

On to `CSc1ccc2c(c1)N(CCC1CCCCN1C)c1ccccc1S2` (stereo not drawn), for which the Potency in assay [1] was 70.7 µM (active); in assay [2], 28.1 µM (active) and 15.5 µM (active). For the same compound, the Potency result in assay [4] was “inactive”.

For `CC(C)=CCCC(C)O` (stereo not drawn), the Potency result in assay [1], in assay [2], in assay [3] and in assay [4] was “inactive” each time.

On to `CC1=CP(=O)(c2ccccc2)CC1` (stereo not drawn), for which the Potency entry in assay [1], in assay [2], in assay [3] and in assay [4] was “inactive” in each case.

Consider `c1ccc(Nc2cccc3ccccc23)cc1`, for which the Potency in assay [1] was 36.1 µM (active) and 35.6 µM (active); in assay [2] it was 6.41 µM (active) and 17.8 µM (active); in assay [3] it was 35.1 µM (active) and 17.4 µM (active); in assay [4], 36.1 µM (active) and 79.6 µM (active).

With `O=C1OC(OC(=O)c2cccnc2Nc2cccc(C(F)(F)F)c2)c2ccccc21` (stereo not drawn), the figures for the Potency in assay [1] and in assay [2] were 6.17 µM (active) and 9.77 µM (active), respectively. In addition, the Potency entry in assay [4] is “inactive”.

Consider `CCC(C)(C)c1cc(O)c(C(C)(C)CC)cc1O`, for which, in assay [1], the Potency is 63.3 µM (active). Moreover, the Potency entry in assay [2], in assay [3] and in assay [4] was “inactive” in each case.
